# Only some compounds are listed: those with a hit (about 1.3% of all), similar ones and a draw of the others.
# NR2F2 inh – NR2F2 transcriptional activity inhibitors, primary screen, cell-based, luciferase reporter, HEK293T, luminescence. COUP transcription factor 2 (Homo sapiens), P24468. inhibition, % at 8.6 µM. HEK293T NGFI-A luciferase reporter. AID 686940, 2013. 0.7% of 370,000 active;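 active = inhibition above a per-plate cutoff, mean inhibition of test wells between control levels plus 3 SD, cut at about 38% in these data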;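 note: cells cotransfected with COUP-TFII expression vector driving the NGFI-A reporter; 0% = median of COUP-TF2 test wells and 100% = reporter-only cells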
# LRH-1 inv ag – LRH-1 (NR5A2) inverse agonists, primary screen, cell-based, luminescence, HEK293T, StAR-luciferase reporter | Nuclear receptor subfamily 5 group A member 2 (Homo sapiens), O00482 | LRH-1 transfected, 24 h | inhibition, % at 3.6 µM | 0.13% of 360,000 active;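 active = inhibition above the mean inhibition of all tested compounds plus 3 SD, cut at about 73% in these data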;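 note: 0% = DMSO wells and 100% = reporter-only cells lacking LRH-1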
# Target sequence (O00482 whole entry, looked up): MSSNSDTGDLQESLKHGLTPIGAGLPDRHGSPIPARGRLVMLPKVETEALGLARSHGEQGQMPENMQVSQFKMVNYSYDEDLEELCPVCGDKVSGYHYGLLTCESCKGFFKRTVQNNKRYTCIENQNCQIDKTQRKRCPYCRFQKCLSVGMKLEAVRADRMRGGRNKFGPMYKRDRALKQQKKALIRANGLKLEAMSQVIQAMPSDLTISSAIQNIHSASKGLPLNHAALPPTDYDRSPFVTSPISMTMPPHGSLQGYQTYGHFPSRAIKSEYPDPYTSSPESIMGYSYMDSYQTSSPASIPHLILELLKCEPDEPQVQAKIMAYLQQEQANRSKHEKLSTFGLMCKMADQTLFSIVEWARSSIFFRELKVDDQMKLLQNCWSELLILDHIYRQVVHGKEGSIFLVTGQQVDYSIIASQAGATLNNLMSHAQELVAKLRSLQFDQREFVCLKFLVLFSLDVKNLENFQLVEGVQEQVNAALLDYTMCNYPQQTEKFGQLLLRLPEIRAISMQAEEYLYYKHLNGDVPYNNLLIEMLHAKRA
# NCOA2 inhibitor – inhibition of GAL4-SRC2 driven luciferase reporter, primary screen, SRC2 inhibitor project, cell-based, luminescence. inhibition, % at 9 µM. HEK293 GAL4-SRC2 luciferase reporter. Nuclear receptor coactivator 2 (Homo sapiens), Q15596. 0.17% of 370,000 active. AID 651957, 2012;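 active = inhibition above the mean inhibition of all tested compounds plus 3 SD, set per campaign, cut at about 52% in these data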;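 note: 0% = DMSO treated cells and 100% = cells given Gossypol at 36 µM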
# Gli-Sufu block – Gli-Sufu pathway antagonists, primary screen, luciferase luminescence, Sufu-KO-LIGHT cells, uHTS. Sufu-KO-LIGHT fibroblasts, Gli luciferase reporter luminescence. inhibition, % at 5 µM. 0.74% of 340,000 active. AID 588413, 2011;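 active = inhibition above about 55%, limit read from the data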;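 note: 0% = DMSO-treated cells and 100% = wells with medium but no cells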
# NCOA1 inh – SRC1 coactivator transcriptional activity inhibitors, primary screen, cell-based, luminescence | 0.12% of 360,000 active | AID 588354, 2011 | HEK293 GAL4-SRC1 luciferase reporter | inhibition, % at 3.6 µM | Nuclear receptor coactivator 1 (Homo sapiens), Q15788;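 active = inhibition above the campaign mean plus 3 SD, with each screening campaign given its own cutoff, cut at about 60% in these data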;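 note: 0% = DMSO treated cells and 100% = gossypol at 36 µM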
# SRC3 inh – SRC3 coactivator transcriptional activity inhibitors, primary screen, cell-based, luminescence | Nuclear receptor coactivator 3 (Homo sapiens), Q9Y6Q9 | HEK293 GAL4-SRC3 luciferase reporter | inhibition, % at 3.6 µM | 0.17% of 360,000 active | AID 588352, 2011;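 active = inhibition above a per-campaign cutoff, the mean of all compounds plus 3 SD, cut at about 60% in these data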;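 note: 0% = DMSO-treated cells and 100% = gossypol-treated cells at 36 µM; higher means less SRC3-driven luciferase light from the GAL4 reporter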
# Gli-Sufu confirm – Gli-SUFU pathway antagonists, confirmation, single concentration, luciferase luminescence, Sufu-KO-LIGHT cells | shares compounds with Gli-Sufu block | Gli luciferase reporter | inhibition, % at 5 µM | 40% of 2,500 active | AID 602428, 2012;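 active = mean inhibition at 5 µM reaching about 45%, limit read from the data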;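 note: plate controls were DMSO-treated cells for no effect and wells lacking cells for full effect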
# SufuKO cytotox – cytotoxicity in Sufu-KO-LIGHT cells, confirmation, cytotoxicity control for Gli-SUFU antagonist project, cell-based, ATP luminescence, single concentration | 32% of 2,500 active | shares compounds with Gli-Sufu block | cytotoxicity, % at 5 µM;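 active = mean cytotoxicity at 5 µM above about 25%, limit read from the data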;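 note: cells exposed to compound overnight for roughly 16 to 18 hours; plate controls were DMSO wells with cells for no effect and medium without cells for full effect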
# Wnt3a cs – Wnt3a reporter signal inhibition, confirmation, counter-screen for Gli-SUFU antagonist project, Wnt-LIGHT cells, luminescence, single concentration; shares compounds with Gli-Sufu block; Wnt3a-driven luciferase reporter; inhibition, % at 6.25 µM; 20% of 2,500 active; AID 651995, 2013;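 active = mean inhibition above about 25%, limit read from the data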
# * = called active by the depositor; / = not tested or not shown; ! = a repeat was not active.
SMILES,NR2F2 inh,LRH-1 inv ag,NCOA2 inhibitor,Gli-Sufu block,NCOA1 inh,SRC3 inh,Gli-Sufu confirm,SufuKO cytotox,Wnt3a cs
CCCCNc1cccc2c1S(=O)(=O)N[C@H](CC(C)C)CO2,6,/,-2,/,/,/,/,/,/
O=C(CCCCCN1C(=O)c2ccccc2C1=O)Nc1ccccc1,10,5,6,-5,-5,3,/,/,/
O=C(Nc1ccccc1)c1cc(C2CCCN(C(=O)CCc3ccccc3)C2)on1 (stereo not drawn),-56,-51,-42,/,-67,-67,/,/,/
CCc1cc(=O)oc2cc(C)cc(OCC(=O)N[C@@H](CSCc3ccccc3)C(=O)O)c12,-5,-15,-17,57*,-5,9,23,-3,3
CCN(Cc1ccc(NC(C)=O)cc1)CC1CCCN(CCc2cccc(OC)c2)C1 (stereo not drawn),6,8,1,61*,-10,10,22,12,50*
C=CCN=C(NC#N)SC,10,21,8,58*,3,-7,15,9,9
C=CCN1C=C(C(=O)OCC)C(=O)CC1,-2,/,-15,/,/,/,/,/,/
O=C(c1ccc2c(=O)n(-c3ccccc3)c(=S)[nH]c2c1)N1CCCCC1,37,21,12,60*,13,26,55*,36*,7
COC(=O)C1=C(C)N(Cc2ccccc2C(F)(F)F)C(=NCc2cc(OC)c(OC)c(OC)c2)NC1c1ccccc1C(F)(F)F (stereo not drawn),4,/,-5,/,/,/,/,/,/
O=C(c1ccc(CSc2nc3ccncc3[nH]2)cc1)N1CCCCCC1,-15,-77,-42,-43,-75,-53,/,/,/
COc1cccc(C(C)(O)c2nc(-c3ccccc3)cs2)c1 (stereo not drawn),21,16,0,/,11,3,/,/,/
Cc1cc2cc(CN(Cc3ccco3)S(=O)(=O)c3c(C)ccc4nsnc34)c(=O)[nH]c2cc1C,-11,10,5,0,3,27,/,/,/
Cc1ccccc1C1=CC(=O)CC(C)(C)C1=O,-5,/,-17,/,/,/,/,/,/
CCOc1ccc(-c2nc(CSCC(=O)NC3CCN(Cc4ccccc4)CC3)c(C)o2)cc1,37,23,41,/,-6,1,/,/,/
CC1Cc2cc(S(=O)(=O)N3CCC(C(=O)N4CCN(c5ccccc5F)CC4)CC3)ccc2N1C(=O)C1CC1 (stereo not drawn),18,19,31,54,-35,2,62*,24,5
c1ccc(SCCCCN2CCOCC2)cc1,-39,7,-40,50,-28,-14,16,27*,-14
Cc1ccc(C)c(NC(=O)C2CCN(S(=O)(=O)c3ccc4c(c3)NC(=O)CO4)CC2)c1,-3,0,7,60*,14,12,18,11,-32
CCCOc1ccc(OCCN2CCCC(C)C2)cc1 (stereo not drawn),-4,5,-2,17,-6,-2,/,/,/
CCC(=O)N1CCc2cc(S(=O)(=O)CCC(=O)Nc3ccc(C(C)=O)cc3)ccc21,15,9,-15,59*,-25,-17,19,0,16
CC(C)CNc1cccc2c1S(=O)(=O)N[C@@H](Cc1ccccc1)CO2,-6,/,6,/,/,/,/,/,/
CCCS(=O)(=O)NC(=O)C1(C)CCCN(C(=O)CCc2cccs2)C1 (stereo not drawn),9,-7,-20,/,0,7,/,/,/
Cc1ccccc1CN1CCCCC(NC(=O)c2ccccc2)C1=O (stereo not drawn),-14,/,-17,/,/,/,/,/,/
C(#Cc1ccccc1)C[N+]1(CC#Cc2ccccc2)CCCCC1,16,17,3,81*,-5,20,79*,38*,24
CCC(C)[C@H]1CN=C(N)N1CC1CCCCC1 (stereo partly drawn),/,/,/,65*,/,/,68*,26*,29*
O=C(Nc1cc(Sc2nc3ccccc3s2)cc([N+](=O)[O-])c1)c1ccccc1,5,11,24,5,-12,-2,/,/,/
SMILES,NR2F2 inh,LRH-1 inv ag,NCOA2 inhibitor,Gli-Sufu block,NCOA1 inh,SRC3 inh,Gli-Sufu confirm,SufuKO cytotox,Wnt3a cs
COc1ccccc1OCC(=O)Nc1ccc(C(N)=O)cc1,12,-2,9,69*,-4,11,27,4,4
O=[N+]([O-])c1ccc(/C=[N+](\[O-])[C@@H]2CCCC[C@@H]2/[N+]([O-])=C/c2ccc([N+](=O)[O-])o2)o1,13,8,-51,76*,-61,-41,67*,-2,21
COc1ccc(CNCCc2ccc(Cl)cc2)cc1OCc1ccccc1,/,12,/,53,-22,5,29,6,5
COc1ccc2c(c1)CCCC21SC(NC(C)=O)=NN1C(C)=O (stereo not drawn),11,1,-4,51,-51,17,26,15,10
COc1ccc(OCc2nnc(SCC(=O)Nc3ccccc3C#N)o2)cc1,9,14,-6,-17,2,9,/,/,/
Cc1ccc(S(=O)(=O)N2CCC(=O)N(CCOCc3ccccc3)CC2)cc1,-3,20,2,0,-9,-5,/,/,/
COc1ccccc1NC(=O)COc1ccc2c(c1)OCO2,-33,-94,-15,59*,-66,-27,15,11,-65
CC1=NN(c2ccccc2)C(=O)/C1=C/C=C/c1ccccc1,4,-5,4,-15,-1,-7,/,/,/
Cn1c(=O)oc2cc(S(=O)(=O)N3CCN(CCO)CC3)ccc21,-2,/,-18,/,/,/,/,/,/
Cc1nnc(NC(=O)CSc2ncnc3c2cnn3-c2ccccc2C)s1,10,-12,-26,1,-14,9,/,/,/
Cc1ccc(Cl)cc1NC1=C/C(=N\S(=O)(=O)c2cccs2)c2ccccc2C1=O,-1,6,-29,11,72*!,85*!,/,/,/
N=c1ccn2c(n1)O[C@H]1[C@H](O)[C@@H](CO)O[C@H]12,-8,-6,16,60*,-21,-10,46*,13,41*
CCCCN1C2=NCCCN2c2cc(C)c(C)cc21,-13,9,-14,64*,14,5,67*,39*,29*
CC[C@]12c3[nH]c4cc(CCC(=O)N(C)C)ccc4c3CCN1C(=O)[C@@H](CC(=O)NC/C=C(\C)CCC=C(C)C)C[C@@H]2C(=O)N1CCN(C(=O)c2ccco2)CC1,/,5,/,79*,-7,0,77*,30*,31*
COc1cccc2c1C(CCCC(=O)O)CCC2 (stereo not drawn),-13,19,4,1,5,4,/,/,/
